Bioassay records deposited in PubChem BioAssay by several laboratories.
An excerpt weighted towards active compounds, which were near 0.67% of everything screened.
RN4220 kill = kills Staphylococcus aureus RN4220 | S. aureus RN4220 growth, OD600, 16 h | AID 1259311 | inhibition, % (concentration not given with the values) | 0.33% of 330,000 active; in the data active means inhibition above about 85%;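 further: plate controls were untreated cells for no effect and reference antibiotic for full effect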
ugtP null kill = kills S. aureus RN4220 lacking UgtP. growth inhibition, % (concentration not given with the values). AID 1259309. S. aureus RN4220 ugtP deletion, OD600 growth, 16 h. 0.54% of 330,000 active; in the data active means growth inhibition above about 68%;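 further: plate controls were untreated wells for no effect and antibiotic for full effect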
TcdB inh = TcdB glycohydrolase inhibition. TcdB glycohydrolase enzymatic assay, plate reader. inhibition, % at 9.99 µM. 0.24% of 350,000 active; in the data active means inhibition above about 10%
BH1578 lux ind = inducers of Vibrio cholerae quorum light production without autoinducers | activation, % at 18.7 µM | V. cholerae BH1578 lux reporter, luminescence, 6 h | 0.16% of 350,000 active; in the data active means activation mostly above about 9.7%, no sharp cut-off
* hit, by the source's call.

How did COc1ccc(-c2nc(/C=C3\C(C)=Nc4ccccc43)c(O)o2)cc1 do in these assays?
RN4220 kill: 91*; ugtP null kill: 92*; TcdB inh: 0; BH1578 lux ind: inactive

What do the screens show for `Cc1ccc(C(=O)c2c(C)oc3c2C(=O)C(=O)c2ccccc2-3)cc1`?
RN4220 kill: 109*; ugtP null kill: 93*; BH1578 lux ind: inactive

Results for COc1ccccc1-[n+]1c(C)cc(/C=C2\Sc3ccccc3N2C)cc1C ?
RN4220 kill: 100*; ugtP null kill: 100*; TcdB inh: 5; BH1578 lux ind: inactive

How did O=C1CCN(Cc2ccccc2)S(=O)(=O)c2ccccc21 do in these assays?
TcdB inh: 3; BH1578 lux ind: inactive

Results for CCOc1ccc(C=NNC(=O)C(O)c2ccccc2)c(O)c1 (stereo not given) ?
RN4220 kill: 2; ugtP null kill: -2

What do the screens show for `CCn1c(=O)c(C(=O)Nc2ccccc2S(N)(=O)=O)c(O)c2ccccc21`?
RN4220 kill: 5; ugtP null kill: -17; BH1578 lux ind: -1

What do the screens show for `O=C(NCCCSc1ccccc1)c1cc(Br)ccc1O`?
RN4220 kill: 83*; ugtP null kill: 81; TcdB inh: 0

How did CC(CC(=O)NC(C)(C)C)=NNC(=O)c1ccccc1N do in these assays?
RN4220 kill: 3; ugtP null kill: 9

What do the screens show for `COCC(=O)N1CC[C@@H]2[C@H]1c1cc(-c3ccccc3)ccc1N(C)[C@@H]2CO`?
TcdB inh: 1

Results for C/C(Cl)=C\Cn1c(O)c(N=O)c2ccccc21 ?
RN4220 kill: 13; ugtP null kill: -9; TcdB inh: 0; BH1578 lux ind: active

Results for CC(=NNC(=O)c1cccc(O)c1)c1cccc(NC(=O)c2ccc(F)cc2)c1 ?
RN4220 kill: 2; ugtP null kill: 8

Results for CC(C)CN1CCC(=O)N(C(COc2ccccc2)c2ccccc2)CC1 (stereo not given) ?
RN4220 kill: 3; ugtP null kill: 4

How did CCc1ccc2oc(-c3cc(N)ccc3Cl)nc2c1 do in these assays?
RN4220 kill: 4; ugtP null kill: 13; TcdB inh: 14*; BH1578 lux ind: 0

Results for CCCCC(=O)OCc1c(-c2cccc(OC)c2)ncc2ccccc12 ?
RN4220 kill: 7; ugtP null kill: 86*; TcdB inh: 0; BH1578 lux ind: 0

How did Cc1ccccc1-[n+]1c(-c2ccccc2)cc(-c2ccccc2)cc1-c1ccccc1 do in these assays?
RN4220 kill: 100*; ugtP null kill: 101*; TcdB inh: 1; BH1578 lux ind: inactive

What do the screens show for `CCN1/C(=C/c2cc[n+](CCCS(=O)(=O)[O-])c3ccccc23)Sc2ccccc21`?
RN4220 kill: 5; ugtP null kill: 10; TcdB inh: 2; BH1578 lux ind: 0

What do the screens show for `COc1ccccc1C(=O)Nc1cccc(Oc2c(F)c(F)c(F)c(F)c2F)c1`?
RN4220 kill: 6; ugtP null kill: -1; TcdB inh: 13*; BH1578 lux ind: 0

What do the screens show for `CCn1cc(C(=O)O)c(=O)c2cc(F)c(N3CCN(C(=S)NC(=O)c4ccccc4Br)CC3)cc21`?
RN4220 kill: 98*; ugtP null kill: 99*; TcdB inh: 10*; BH1578 lux ind: -1

How did CCCCn1c(=S)[nH]c2c(=O)n(C)c(=O)n(C)c21 do in these assays?
TcdB inh: 52*; BH1578 lux ind: 1

How did CCN(Cc1ccncc1)C(=O)CCc1nnc(CCc2ccc(OC)cc2)o1 do in these assays?
RN4220 kill: 1; ugtP null kill: 8; TcdB inh: 1; BH1578 lux ind: inactive

How did CC1CN=C(Nc2ccccc2)N1CCC1CCCCC1 (stereo not given) do in these assays?
RN4220 kill: 2; ugtP null kill: -9

Results for COc1ccc(CC2CN3C(=NCC3Cc3ccccc3)N2CCNC(=O)CCC2CCCCC2)cc1 (stereo not given) ?
RN4220 kill: -2; ugtP null kill: 4

What do the screens show for `Cc1ccc(C(=O)NNC(=O)CCCN2C(=O)C(=Cc3ccccc3Cl)SC2=S)cc1`?
RN4220 kill: 4; ugtP null kill: -3

How did CCOC(=O)CC1c2cc(F)ccc2S(=O)(=O)N1C(C)(C)C (stereo not given) do in these assays?
RN4220 kill: 2; ugtP null kill: -2

What do the screens show for `CC1CC1C(=O)N1CCN(S(=O)(=O)c2cc(C(F)(F)F)cc(C(F)(F)F)c2)CC1` (stereo not given)?
RN4220 kill: 86*; ugtP null kill: 96*; TcdB inh: 1; BH1578 lux ind: -7

How did C=CCC(CC(=O)NCCO)C(=O)NC(COC(=O)C(CC=C)CC(=O)OC(C)(C)C)Cc1ccccc1 (stereo not given) do in these assays?
RN4220 kill: 4; ugtP null kill: -2

Results for Cc1cccnc1Nc1nc(-c2ccccn2)cs1 ?
RN4220 kill: 98*; ugtP null kill: 99*; BH1578 lux ind: 0

What do the screens show for `Nc1ncnc2c1nc(N1CCCCC1)n2C1OC(CO)C(O)C1O` (stereo not given)?
RN4220 kill: 3; ugtP null kill: -4
